Records with an inconclusive call do not appear. Active and inactive are the calls of the source. Unless noted, the call rests on the fitted dose curve; in most records, active means well fitted curve in the direction sought with a large enough effect; inconclusive means small, poorly fitted or top-dose-only effect, or another doubt; inactive means no such curve, though single readings can be large; an effect the other way counts as inactive or inconclusive.
Tests used:
[1] = target: Glutathione peroxidase 1 (Homo sapiens) (UniProt P07203); assay: Primary qHTS Assay for Inhibitors of Recombinant Selenoprotein Glutathione Peroxidase 1 (GPX1) (AID 1845191); further: nearly all actives have a fitted effect of over 65% in size; on activity, negative = inhibition: on the % scale 0 is the no-effect control and ±100 the full control effect
Chain of Glutathione peroxidase 1 (Homo sapiens) (P07203 whole entry, looked up): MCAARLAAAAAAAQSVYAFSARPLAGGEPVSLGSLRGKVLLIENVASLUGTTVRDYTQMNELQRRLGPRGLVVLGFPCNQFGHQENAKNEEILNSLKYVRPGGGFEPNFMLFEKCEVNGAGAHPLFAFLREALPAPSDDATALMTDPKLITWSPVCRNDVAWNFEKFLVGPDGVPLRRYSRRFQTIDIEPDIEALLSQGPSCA
Method in brief: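 10 nM GPX1 + cpd, 30 min RT; start w/ 1 mM GSH, 0.5 mM cumene hydroperoxide, 0.5 mM NADPH, 100 nM GR, 0.01% BSA; buffer 50 mM Tris-HCl pH 7.5, 2 mM EDTA, 150 mM NaCl; Fl 340/450, 0 & 15 min.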

[2] = target: Phospholipid hydroperoxide glutathione peroxidase GPX4 (Homo sapiens) (UniProt P36969); assay: Primary qHTS Assay for Inhibitors of Recombinant Selenoprotein Glutathione Peroxidase 4 (GPX4) (AID 1845192); further: nearly all actives have a fitted effect of over 65% in size
Chain of Phospholipid hydroperoxide glutathione peroxidase GPX4 (Homo sapiens) (P36969 whole entry, looked up): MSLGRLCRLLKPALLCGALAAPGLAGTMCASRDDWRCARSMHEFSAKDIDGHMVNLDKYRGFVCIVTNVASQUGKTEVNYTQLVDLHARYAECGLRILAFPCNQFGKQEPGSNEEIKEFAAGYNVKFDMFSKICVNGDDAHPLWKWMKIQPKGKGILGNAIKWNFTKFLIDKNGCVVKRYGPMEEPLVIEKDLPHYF
Method in brief: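 NADPH consumption, followed by fluorescence at 340/450 nm between 0 and 15 min, reports GPX4 activity via coupled glutathione reductase (100 nM). Enzyme 200 nM was pre-exposed to compound 30 min; 0.5 mM cumene hydroperoxide and 1 mM GSH served as substrates.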

[3] = tested on: Nanoluciferase (engineered Oplophorus gracilirostris luciferase); assay: Primary Nanoluciferase (NLuc) qHTS assay for identification of artifact compounds. (AID 1845222);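 further: NLuc secreted into diluted conditioned medium of S16 cells; series mostly up to about 54 µM; 0% = DMSO and -100% = no enzyme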
Method in brief: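 NLuc from S16 cell medium (1:55) plus test compounds, 15 min, room temperature. Luminescence after Nano-Glo (1:100) addition, 5 min.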

[4] = Primary redox qHTS assay for identification of artifact compounds. (AID 1845223);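 further: 0% = DMSO and 100% = reference compound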
Method in brief: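 Amplex Red (25 uM) and HRP (250 mU/mL) in HBSS, with compounds for 15 min, then 250 uM DTT for 30 min, room temperature, dark. Fluorescence 525/598 nm read; normalized to DMSO and 10 uM DA3003; Hill fit.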

[5] = Primary fluorescence-based thiol-reactive (MSTI) qHTS assay for identification of artifact compounds. (AID 1845221); further: nearly all actives have a fitted effect of over 65% in size; further: potency means the concentration at half of the fitted maximal effect;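 on activity change, negative = thiol reactive: series mostly up to about 54 µM; thiol-reactive compounds lower the probe fluorescence signal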
Method in brief: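 First, 4 uM MSTI in 2% DMSO/PBS pH 7.4 was dispensed; next, compounds were added; then plates sat 1 h at room temperature without light. Finally, emission at 598 nm was recorded.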

[6] = qHTS drug screen for cell cycle checkpoint inhibitors in PARPi-resistant BRCA-mutant ovarian cancer cell lines. (AID 1963452; calls by dose curve); conditions: PEO1/OlaR viability, CellTiter-Glo luminescence, 96 h, stronger effect = lower value
Method in brief: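 PEO1, PEO4 and PEO1/OlaR ovarian cancer cells, 600 per well, exposed 96 h at 37C to a dilution series. Viability read by CellTiter-Glo luminescence, normalized to DMSO and empty wells; activity summarized as Z-AUC.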

[7] = measured here: PEO1 parental Z-AUC

CC(C)(O)c1ccc2c(c1)C(O)C[C@H]1[C@](C)(C(=O)O)CCC[C@]21C (some centres not stated)
inactive: Potency [1] | Potency [2] | Potency [3] | Potency [4]

Cc1nc(NC(=O)N2CCCC2C(N)=O)sc1-c1csc(C(C)(C)C)n1 (configuration not stated)
inactive: Potency [1] | Potency [2] | Potency [5] | Potency [3] | Potency [4]

CC(=O)C1=C(C)N(c2cccc(C(F)(F)F)c2)C(=O)N[C@H]1c1ccc(C#N)nc1
inactive: Potency [1] | Potency [2] | activity change, negative = thiol reactive [5] 33.4% [at 11.5 µM] | activity, negative = inhibition [3] -1.73% [at 11.6 µM] | redox activity (% of DA3003) [4] -3.41% [at 11.5 µM]

CC(=O)O[C@H]1CC[C@@]2(C)C(CC[C@@H](C)[C@]23Cc2c(O)cc4c(c2O3)CN([C@@H](CCC(=O)O)C(=O)O)C4=O)C1(C)C (some centres not stated)
inactive: Potency [1] | Potency [2] | Potency [5] | Potency [3] | Potency [4]

C=C1C(OC(=O)/C(C)=C\C)[C@@]23CCC4[C@@](C)(CCC[C@@]4(C)C(=O)O)C2CC[C@H]1C3OC(C)=O (some centres not stated)
inactive: Potency [1] | Potency [2] | Potency [5] | Potency [3] | Potency [4]

CCN1CCN(Cc2ccc(NC(=O)c3ccc(C)c(/C=C/c4cnc5[nH]ccc5c4OC)c3)cc2C(F)(F)F)CC1
-1.42: Z-AUC ([6]; measured here: PEO4 Z-AUC)
-1.48: Z-AUC [6, 7]
inactive: Potency [1] | Potency [2] | Potency [5] | Potency [3] | Potency [4] | Z-AUC [6] -1.16

C#CCN(Cc1cc2c(=O)[nH]c(C)nc2cc1Br)c1ccc(C(=O)NCc2cccnc2)cc1
inactive: Potency [1] | Potency [2] | Potency [5] | Potency [3] | Potency [4]

COc1ccc(C2COc3cc(O)ccc3C2)c(O)c1 (configuration not stated)
inactive: Potency [1] | Potency [2] | Potency [5] | Potency [3] | Potency [4]

CN[C@H](CC(C)C)C(=O)N[C@H]1C(=O)N[C@@H](CC(N)=O)C(=O)N[C@H]2C(=O)N[C@H]3C(=O)N[C@H](C(=O)N[C@H](C(=O)O)c4cc(O)cc(O)c4-c4cc3ccc4O)[C@H](O[C@H]3C[C@](C)(N)[C@@H](O)[C@H](C)O3)c3ccc(c(Cl)c3)Oc3cc2cc(c3O[C@@H]2O[C@H](CO)[C@@H](O)[C@H](O)[C@H]2O[C@H]2C[C@](C)(NCc3ccc(-c4ccc(Cl)cc4)cc3)[C@@H](O)[C@H](C)O2)Oc2ccc(cc2Cl)[C@H]1O
inactive: Potency [1] | Potency [2] | Potency [5] | Potency [3] | Potency [4]

C=C[C@H]1C(O[C@@H]2O[C@H](CO)[C@@H](O)[C@H](O)[C@H]2O)OC=C2C(=O)N3CCc4c([nH]c5ccccc45)[C@H]3C[C@H]21 (some centres not stated)
inactive: Potency [1] | Potency [2] | Potency [5] | Potency [3] | Potency [4]

Cn1nnc(-c2ccc(-c3ccc(N4C[C@H](CO)OC4=O)cc3F)cn2)n1
inactive: Potency [1] | Potency [2] | Potency [5] | Potency [3] | Potency [4]

C=CC(=O)Nc1cccc(Nc2nc(Nc3ccc(N4CCN(C(C)=O)CC4)cc3OC)ncc2C(F)(F)F)c1
inactive: Potency [1] | Potency [2] | Potency [3] | Z-AUC [6] -0.226
0.717: Z-AUC [6, 7]
active: Potency [5] 2.99 µM
-0.058: Z-AUC ([6]; measured here: PEO4 Z-AUC)

CC(=O)c1cc2c(cc1O)OC(C)(C)C=C2
inactive: Potency [1] | Potency [2] | Potency [5] | Potency [3] | Potency [4]

c1ccc(-c2csc(N3CCOCC3)n2)cc1
inactive: Potency [1] | Potency [2] | Potency [3] | Potency [4]

C/C=C(/COC(=O)/C(C)=C/C)C(=O)OC(CC)c1ccc(OC)c(OC)c1 (configuration not stated)
inactive: Potency [1] | Potency [2] | Potency [5] | Potency [3] | Potency [4]

C=CC1C(OC2OC(CO)C(O)C(O)C2O)OC=C2C(=O)N3C(C(=O)O)Cc4c([nH]c5ccccc45)C3CC21 (configuration not stated)
inactive: Potency [1] | Potency [2] | Potency [3] | Potency [4]

O=C(CSc1nc2c(c(=O)n1-c1ccccc1)SCC2)Nc1ccc(-c2ccccc2)cn1
inactive: Potency [1] | Potency [2] | Potency [5] | Potency [3] | Potency [4]

COC(=O)CCc1cc2ccoc2c(OC)c1O[C@@H]1O[C@H](CO)[C@@H](O)[C@H](O)[C@H]1O
inactive: Potency [1] | Potency [2] | Potency [5] | Potency [3] | Potency [4]

CCOCc1nc2c(N)nc3ccccc3c2n1CC(C)(C)O
inactive: Potency [1] | Potency [2] | Potency [5] | Potency [3] | Potency [4] | Z-AUC [6] -0.746
-0.947: Z-AUC ([6]; measured here: PEO4 Z-AUC)
-0.509: Z-AUC [6, 7]

C[C@@]1(O)[C@H](O)[C@@H](CO)O[C@H]1n1ccc(N)nc1=O
inactive: Potency [1] | Potency [2] | Potency [5] | Potency [3] | Potency [4]

COc1ccc(/C=C\C(=O)O)c(O[C@@H]2O[C@H](CO)[C@@H](O)[C@H](O)[C@H]2O)c1
inactive: Potency [1] | Potency [2] | Potency [3] | Potency [4]

CC1=C2C3OC(=O)C(C)C3(O)CCC2(C)CCC1O (configuration not stated)
active: Potency [5] 11.9 µM
inactive: Potency [1] | Potency [2] | Potency [3] | Potency [4]

CC[C@H](NC(=O)[C@H](CS(=O)(=O)CC1CC1)N[C@@H](c1ccc(F)cc1)C(F)(F)F)C(=O)C(=O)NC1CC1
1.51: Z-AUC ([6]; measured here: PEO4 Z-AUC)
1.63: Z-AUC [6, 7]
inactive: Potency [1] | Potency [2] | Potency [5] | Potency [3] | Potency [4] | Z-AUC [6] 0.263

Reference: PubChem BioAssay (NCATS)
